# Screening results (PubChem BioAssay)
# Shown are actives, neighbours in structure and some others; about 31% of the full set was active somewhere.
# CYP2C9 act = activators of human CYP2C9. P11712. recombinant CYP2C9, luciferin-H conversion, luminescence; stronger effect = higher value; factor 1 = untreated enzyme, 0 = blocked. activation factor at 5 µM. 96,000 compounds, 1.4% hits;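 active = activation factor of 2 or more for CYP2C9 at a 5 µM dose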;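 also: 0 = sulfaphenazole-blocked wells and 1 = vehicle-only wells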
# Target sequence (P11712 whole entry, looked up): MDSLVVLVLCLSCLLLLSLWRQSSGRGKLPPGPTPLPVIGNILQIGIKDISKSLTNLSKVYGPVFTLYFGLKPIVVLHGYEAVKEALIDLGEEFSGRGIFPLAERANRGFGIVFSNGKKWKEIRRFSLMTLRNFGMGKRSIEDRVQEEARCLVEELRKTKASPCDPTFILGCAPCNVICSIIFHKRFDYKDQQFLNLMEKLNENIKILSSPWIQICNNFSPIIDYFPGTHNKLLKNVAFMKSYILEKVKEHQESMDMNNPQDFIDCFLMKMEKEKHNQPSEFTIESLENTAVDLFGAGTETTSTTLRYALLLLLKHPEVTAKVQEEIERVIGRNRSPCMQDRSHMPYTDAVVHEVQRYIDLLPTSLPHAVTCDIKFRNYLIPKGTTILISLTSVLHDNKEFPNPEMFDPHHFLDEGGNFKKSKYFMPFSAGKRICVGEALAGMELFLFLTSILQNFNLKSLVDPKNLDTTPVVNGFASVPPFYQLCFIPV
# CYP2C9 inh = human CYP2C9 inhibition | P11712 | CYP2C9 Supersomes, luciferin-H conversion, luminescence | inhibition, % at 5 µM | 96,000 compounds, 20% hits;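 active = blocking of liver enzyme CYP2C9 beyond about 50% at 5 µM, limit read from the data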
# CYP2C19 act = cytochrome P450 2C19 (human) activation. P33261. recombinant CYP2C19, luciferin-H EGE luminescence; stronger effect = higher value; 0 = fully inhibited enzyme, 1 = untreated enzyme. activation factor at 5 µM. 96,000 tested, under 10 active. AID 1025;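 active = activation factor of at least 2 at 5 µM in the primary screen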;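 also: 0 = wells with 2.5 mM tranylcypromine and 1 = vehicle-only wells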
# CYP2C19 inh = inhibitors of human CYP2C19; P33261; CYP2C19 Supersomes, luciferin-H EGE luminescence, 30 min; inhibition, % at 5 µM; 96,000 compounds, 21% hits;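 active = CYP2C19 inhibition above a set limit at 5 µM in the primary screen, cut at about 50% in these data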;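 also: plate controls were negative control wells for no effect and 2.5 mM tranylcypromine positive control for full effect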
# Active calls of the source: *.
SMILES,CYP2C9 act,CYP2C9 inh,CYP2C19 act,CYP2C19 inh
COC(=O)C1=C(C)N(Cc2ccc(C)cc2)C(=O)/C1=C\c1ccc(O)c(OC)c1,0.1,92.3*,0.5,51.5*
CCOC(=O)c1ccc(CSc2nnc(N)s2)cc1,0.3,65.0*,0.3,70.0*
CCOc1ccc2[nH]c(=O)c(CN(Cc3nnnn3Cc3ccco3)C3CCCCC3)cc2c1,0.8,24.7,0.3,69.7*
CCN(CC)CCOc1c(Br)ccc2c1sc1nc3n(c(=O)c12)CCC3,0.8,15.1,0.2,83.8*
O=C(CCC1N=C2c3ccccc3N=C(SCc3ccc(Cl)cc3)N2C1=O)NCc1ccco1 (stereo not drawn),0.2,76.6*,0.6,35.5
Cc1cc(SCC(=O)NC(=O)NCc2ccco2)nc2c(C)cccc12,0.8,21.5,0.7,33.2
COc1ccccc1C/C(N)=N/OC(=O)c1cccc([N+](=O)[O-])c1,2.4*,-141.5,0.9,9.0
CCOC(=O)N1CCN(C(=O)C(C)n2nc(C)n3c(cc4sccc43)c2=O)CC1 (stereo not drawn),1,-2.0,1,-0.2
c1ccc(-c2nc3cc4ccccc4cc3[nH]2)nc1,0.5,46.2,0.2,79.7*
C=CCn1c(SCC(=O)NC(=O)NCc2ccco2)nc2sc(C)c(C)c2c1=O,0.7,26.6,0.8,18.8
COC(=O)c1cc(Br)c(=O)n(CCN2CCOCC2)c1,0.9,10.5,0.9,7.6
CN(C)S(=O)(=O)N1CCN(C(=O)c2ccccc2Cl)CC1,1,-2.5,0.2,76.0*
CCOC(=O)C1CCN(C(=O)COc2cccc(C)c2)CC1,0.8,19.9,0.2,81.3*
O=C(O)C1CCCCC1C(=O)Nc1ccccc1Cl (stereo not drawn),0.5,46.4,0.4,63.8*
CCCC(c1nnnn1C1CCCCC1)N1CCN(C2CCCC2)CC1 (stereo not drawn),1,0.4,0.3,71.5*
CN(C)S(=O)(=O)N1CCc2ccccc21,2.3*,-129.6,0.8,16.7
CCCCCCOC(=O)c1ccc(NC(=O)c2cc(OC)c(OC)c(OC)c2Br)cc1,0.4,64.5*,0.6,44.3
O=C(Nc1ccc2oc(-c3ccc(F)cc3)nc2c1)c1ccccc1F,0.8,17.3,1,-2.6
Clc1ccc(OCc2nc(-c3ccncc3)no2)c(Cl)c1,0.1,94.6*,0,95.7*
Cc1cc(C)n(S(=O)(=O)c2ccc(C)c(C)c2C)n1,3.7*,-274.6,0.7,31.8
CC(=O)c1sc2nc(-c3cccs3)cc(C(F)(F)F)c2c1N,0.3,67.2*,0.4,57.6*
CCCCCCOC(=O)C(C#N)c1nc2ccccc2nc1N1CCOCC1 (stereo not drawn),0.8,24.9,0.8,19.1
COc1ccc(CSc2nnnn2C)cc1F,1,-3.4,0.3,72.4*
O=S(=O)(Nc1ccc2c(c1)nc1n2CCN(Cc2ccccc2)C1)c1ccc(F)cc1,0.6,38.9,0.8,24.8
C=CCNC(=O)CSc1ccc(Cl)cc1,1,2.4,0.8,24.3
SMILES,CYP2C9 act,CYP2C9 inh,CYP2C19 act,CYP2C19 inh
Cc1c(C(=O)Nc2nccs2)sc2nc(-c3cccs3)cc(C(F)(F)F)c12,0.6,38.2,0.9,12.6
CCCCN1C(=O)Cc2c1nc(N)c1c(N)nc(N(CCC)CCC)c(C#N)c21,0.6,42.5,1,-0.7
Cc1cc(NC(=O)COC(=O)C2CCN(S(=O)(=O)c3ccc(Cl)cc3)CC2)no1,0.4,62.5*,0.8,16.4
COc1ccccc1NC(=O)Cn1c(=O)sc2ccccc21,1,-1.1,0.6,38.7
COc1ccc(/C=N/n2cncn2)cc1COc1ccc(NC(C)=O)cc1,0.3,68.9*,0.4,61.1*
CCOc1ccc(OCC)c(NS(=O)(=O)c2ccc3c(c2)CCN3C(=O)C2CCC2)c1,0.2,79.3*,0.7,33.4
CS(=O)(=O)N(CC(=O)N1CCN(c2ccccc2)CC1)Cc1ccc(Cl)cc1,0.9,13.1,0.9,13.1
Cc1ccc(NS(=O)(=O)c2ccc3c(c2)c(=O)n(C)c(=O)n3C)cc1F,0.1,92.0*,0.1,94.1*
O=C(COC(=O)Cc1ccsc1)NCC1CCCCC1,0.9,7.8,0.4,56.9*
Cc1ccccc1C(=O)c1c[nH]c(C(=O)NCCCn2ccnc2)c1,0.1,92.6*,0.3,67.1*
CCN(CC)S(=O)(=O)c1cccc(C(=O)OCC(=O)C23CC4CC(CC(C4)C2)C3)c1,0.3,74.2*,1,-1.6
O=C(NCC1(c2ccccc2)CCCC1)c1cccc(Br)c1,0.9,5.5,1,1.0
CCN(CC)S(=O)(=O)c1cccc(C(=O)N[C@H](C(=O)NCc2ccc(Cl)cc2)C(C)C)c1,0,97.2*,0.7,28.6
CCC(Sc1nc2ccccc2[nH]1)C(=O)Nc1cc(C)on1 (stereo not drawn),0.6,36.9,0.5,45.5
CCOc1cc(C(=S)N2CCCCC2)ccc1OS(=O)(=O)c1ccc(Br)cc1,0.3,69.1*,0.4,56.1*
O=C(c1ccco1)N1N=C(c2cccs2)CC1c1ccc(F)cc1 (stereo not drawn),0.6,43.5,0.7,30.4
N#Cc1c(-c2ccc(Cl)cc2)ccn2nc(CCC(=O)O)nc12,0.9,12.4,0.9,13.3
CS(=O)(=O)Nc1ccc(S(=O)(=O)Nc2nccs2)cc1,0.7,29.3,1,-3.2
CS(=O)(=O)N(CC(=O)NCc1ccccc1)Cc1ccc(Cl)cc1,1,0.1,0.7,33.0
Cc1ccc(N2C(=O)C(Cl)=C(NCc3ccccc3)C2=O)c(C)c1,0.5,53.1*,0.5,51.4*
NC(=O)CN1C(=O)C2C3C=CC(C3)C2C1=O (stereo not drawn),1.1,-5.8,1.1,-8.4
COC(=O)CS(=O)(=O)c1ccc2c(c1)CC(=O)N2,1,3.0,1,0.1
Clc1ccc2nc(CN3CCCc4ccccc43)cn2c1,0.1,92.7*,0.1,87.8*
COC(=O)c1c(O)c2c([nH]c1=O)CCCC2,1.1,-8.7,1,3.1
Cc1cc(C)n(-c2c(F)c(F)c(CN3CCCCC3)c(F)c2F)n1,0.9,9.2,0.8,23.6
CCn1ncc(Br)c1C(=O)Nc1nccs1,0.7,32.7,0.7,27.9
Cc1cccc(OCC(=O)Nc2nc3ccc([N+](=O)[O-])cc3s2)c1C,1.3,-34.1,1.1,-10.2
O=C(Cn1cnc2ccccc2c1=O)N1CCN(Cc2ccccc2)CC1,1,3.3,1.1,-5.4
COc1ccc(S(=O)(=O)Nc2ccc3ccccc3c2)cc1C,0,100.3*,0,100.3*
